Holding throughout (type): functional
Experiment [1] has as its target Solute carrier family 2, facilitated glucose transporter member 1 (Homo sapiens) (UniProt P11166). In words: ST_JUDE_LEISH: Cytotoxicity at 2uM final concentration against transgenic Leishmania Mexicana promastigotes LmGLUT1 that are glucose transport deficient and complemented with the human glucose transporter GLUT1. Activity is measured by DNA content using SYBR green in vitro.

Experiment [2] concerns the target Hexose transporter 1 (Plasmodium falciparum) (UniProt O97467). In words: ST_JUDE_LEISH: Cytotoxicity at 2uM final concentration against transgenic Leishmania Mexicana promastigotes LmPfHT that are glucose transport deficient and complemented with the Plasmodium falciparum hexose transporter. Activity is measured by DNA content using SYBR green in vitro.
The target in experiment [3] is Glucose transporter (Leishmania mexicana) (UniProt O61059). In words: ST_JUDE_LEISH: Cytotoxicity at 2uM final concentration against transgenic Leishmania Mexicana promastigotes LmGT2 that are glucose transport deficient and complemented with the L. Mexicana glucose transporter 2. Activity is measured by DNA content using SYBR green in vitro.

Sequence of Solute carrier family 2, facilitated glucose transporter member 1 (Homo sapiens) (P11166 whole entry): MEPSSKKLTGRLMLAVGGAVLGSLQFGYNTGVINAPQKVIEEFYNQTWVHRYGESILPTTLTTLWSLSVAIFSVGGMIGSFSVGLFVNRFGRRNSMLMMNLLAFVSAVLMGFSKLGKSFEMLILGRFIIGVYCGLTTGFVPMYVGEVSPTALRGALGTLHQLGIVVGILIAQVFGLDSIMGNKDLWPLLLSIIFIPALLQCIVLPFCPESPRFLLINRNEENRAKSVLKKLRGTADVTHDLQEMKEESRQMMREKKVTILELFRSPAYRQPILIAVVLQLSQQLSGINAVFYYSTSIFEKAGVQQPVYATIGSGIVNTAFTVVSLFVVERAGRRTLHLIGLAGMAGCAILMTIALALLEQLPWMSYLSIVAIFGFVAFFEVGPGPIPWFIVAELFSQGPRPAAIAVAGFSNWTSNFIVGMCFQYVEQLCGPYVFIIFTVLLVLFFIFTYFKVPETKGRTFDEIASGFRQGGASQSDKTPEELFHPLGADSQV

Take `Cc1ccc(S(=O)(=O)NC2=NC(=N)N(OCc3ccc(Cl)c(Cl)c3)C(C)(C)N2)cc1`: the inhibition (as a rule, the change of the read-out against control, counted positive when it falls) worked out at 12.6% in experiment [1], 13.6% in experiment [2] and 13.9% in experiment [3].
For `CCN1CCCC1CN(Cc1ccc(-c2ccc(C(F)(F)F)cc2)cc1)C(=O)Cn1c(CCc2cccc(F)c2F)nc(=O)c2ccccc21` (stereo unspecified) the same measures were 1.13%, 2.82% and 1.11%.
As to `CCC(CC)(Cc1ccccc1)NC(=O)[C@H](CC1CCCCC1)Nc1ccc(C#N)c2ccccc12`, the inhibition in experiment [1] is -1.5%; in experiment [2], -0.75%; in experiment [3], -0.23%.
Take `CC(C)Oc1cc2c(cc1NS(=O)(=O)c1ccc(-c3cccs3)cc1)CCN(C)CC2`: the inhibition in experiment [1] worked out at 5.11%; in experiment [2], 2.07%; in experiment [3], 1.94%.
Turning to `Cc1ccc(NC(=O)c2ccc(CN3CCCN(CC4CCCCC4)CC3)cc2)cc1C`, the values for the inhibition in experiment [1], in experiment [2] and in experiment [3] were 7.66%, 7.13% and 8.98%, respectively.
For `CCC(C)NS(=O)(=O)c1ccc2nc(Nc3ccc(C)c(Cl)c3)n([C@H](C)C(C)(C)C)c2c1` (stereo partly specified), the inhibition in experiment [1] is 2.63%; in experiment [2], 2.57%; in experiment [3] it was 0.57%.
Take `COc1cc(C(=O)NC2CC(C)(C)N(C)C(C)(C)C2)ccc1-c1cc2cc(Cl)c(Cl)cc2[nH]1`: the inhibition in experiment [1] is 1.97%; in experiment [2], -1.54%; in experiment [3], 2.48%.
As for `COc1ccc2nccc([C@@H](O)CN3CCC(NCc4nc5cc(F)cc(F)c5[nH]4)CC3)c2c1`, the inhibition was 3.31% in experiment [1], 4.04% in experiment [2] and -0.63% in experiment [3].
With `N#Cc1cccc(C(=O)Nc2ccc(-c3cccc(CN4CCCC4)c3)cc2)c1`, the inhibition in experiment [1] came out at 55.6%; in experiment [2], 6.55%; in experiment [3], 7.42%.
Taken in the same sequence, the figures for `COc1ccc(-c2nnc(Sc3ccc(C#N)c([N+](=O)[O-])c3)n2CCC(C)C)cc1` were 5.19%, 5.04% and -0.81%.
As to `COc1ccc(NC(=O)/C=C/c2ccccc2Cl)cc1OCCN1CCN(c2ccncc2)CC1`, the results for the inhibition in experiment [1], in experiment [2] and in experiment [3] were 1.29%, -0.96% and -1.49%, respectively.
Taken in the same sequence, the figures for `COc1ccc(-c2cnc3ccc(NCc4ccc(S(N)(=O)=O)cc4)nn23)cc1` were 3.11%, 3.14% and 12.6%.
Turning to `COCCCC1C(=O)OC2CCCC21` (stereo unspecified), the inhibition in experiment [1] came out at 0.19%; in experiment [2], 3.28%; in experiment [3], 2.52%.
For `O=C(/C=C/c1ccc(Cl)c(Cl)c1)NC1CCC(CN2CCC(c3nc4ccccc4s3)CC2)CC1` (stereo unspecified) the same measures were 0.92%, 5.64% and -1.65%.
Take `COc1cc(CCN(C)Cc2ccc(OC)c(OC)c2)ccc1NC(=O)c1cccc2c(O)c3cccc(F)c3nc12`: the inhibition in experiment [1] stood at 3.49%; in experiment [2], 1.84%; in experiment [3], 3.27%.
On to `S=C(NCCCCCN1CCC(c2c[nH]c3ccccc23)CC1)Nc1ccc(Cl)c(Cl)c1`, for which the inhibition in experiment [1] is 1.88%; in experiment [2] it was 1.44%; in experiment [3], 2.15%.
For the compound `CC1N=C(N)N=C(N)N1OCc1cccc2ccccc12` (stereo unspecified), the figures for the inhibition in experiment [1], in experiment [2] and in experiment [3] were 1.93%, 0.04% and 1.84%, respectively.
For `COc1cc2nc(C)nc(Nc3ccc(Cc4ccccc4)cc3)c2cc1OC`, the inhibition in experiment [1] is 4.72%; in experiment [2], 5.93%; in experiment [3], 3.99%.
Take `Cn1cc(CN2CCC(OC(c3ccccc3)c3ccc(Cl)cc3)CC2)cn1` (stereo unspecified): the values for the inhibition in experiment [1], in experiment [2] and in experiment [3] were 4.78%, 1.66% and -0.63%, respectively.
As to `COc1ccccc1/C=C/C(=O)NC1CCC(CCN2CCc3ccc(-c4cc(C)no4)cc3CC2)CC1` (stereo unspecified), the inhibition in experiment [1] came out at 3.11%; in experiment [2] it was 1.2%; in experiment [3] it was 9.56%.
Take `COc1cc(OC)cc(-c2nc3ccc(OCCN(C)C)c(C#N)c3[nH]2)c1`: the inhibition was 0.95% in experiment [1], 4.09% in experiment [2] and 2.21% in experiment [3].
On to `CO/C(=C\C=C\c1cc2cc(Cl)c(Cl)cc2[nH]1)C(=O)NC1CCN(CCCc2ccccc2)CC1`, for which the inhibition amounted to 0.89% in experiment [1], 1.14% in experiment [2] and 2.46% in experiment [3].
For the compound `CCn1c(-c2nonc2N)nc2c(-c3cccc(NC(=O)Nc4cccc(OC)c4)c3)ncc(OCCCN)c21`, the inhibition in experiment [1] was found to be 0.06%; in experiment [2] it was 2.8%; in experiment [3] it was 1.32%.
Turning to `CC[C@H]1CN(Cc2cccc(O)c2)CC[C@H]1CCCc1ccnc2ccc(O)cc12`, the figures for the inhibition in experiment [1], in experiment [2] and in experiment [3] were 4.31%, 4.23% and 3.98%, respectively.
For `CN(C)Cc1cccc(-c2ccc(NC(=O)c3ccc4c(=O)n(Cc5cnn(C)c5)cnc4c3)cc2)c1` the same measures were 1.78%, 2.88% and 4.86%.
Taken in the same sequence, the figures for `COc1cccc(NC(=O)Nc2c(-c3cccc(C(F)(F)F)c3)c(C(F)(F)F)nn2C)c1` were 0.7%, 1.76% and 0.37%.
`Cc1ccc(CNC(=O)[C@H](Cc2ccccc2)Nc2ccnc(NCC3CCCCC3)n2)cc1`: the figures for the inhibition in experiment [1], in experiment [2] and in experiment [3] were 7.85%, 4.83% and 3.01%, respectively.
As for `N=C(N)NN=CC(=O)Nc1ccc(Br)cc1`, the inhibition in experiment [1] was -1.7%; in experiment [2], -4.24%; in experiment [3], -1.29%.
For `CCN(CC)CCCN1CCN(C(=O)c2cccc(-c3noc(C(F)(F)F)n3)c2)CC1` the same measures were 5.54%, 4.63% and 4%.
Consider `Cc1ccc(Nc2nc(C)cc(Nc3cccc(NS(C)(=O)=O)c3)n2)cc1`, for which the figures for the inhibition in experiment [1], in experiment [2] and in experiment [3] were 11.5%, 12.5% and 9.23%, respectively.
For the compound `CCCCCCCN1CCC(NC(=O)Nc2ccnc3ccc(OC)cc23)C(C(=O)OCC)C1` (stereo unspecified), the results for the inhibition in experiment [1], in experiment [2] and in experiment [3] were -2.21%, 0% and -2.59%, respectively.
For `O=C(Nc1ccc(Br)cc1)Nc1ccc(Cn2ncc(N3CCCNCC3)c(Cl)c2=O)cc1` the same measures were -2.08%, 0.01% and 2.81%.

The values are drawn from ChEMBL document CHEMBL3433997, “St. Jude Leishmania screening dataset” (2016).
